Results taken from PubChem BioAssay AID1159580 (chemical genetic matrix, 2015).
Values joined by “and” are separate entries in the source; they are usually repeats but may differ in a detail not shown here. Equal entries are not always repeated. About 2,000 (36%) of roughly 5,500 compounds were called active. Not shown: some 18% with an inconclusive outcome. Rule as the data show it: active = normalized growth mostly below about 0.91 (no sharp cut-off); inconclusive = no clear call, values can overlap the other calls; inactive = mostly above about 0.92. Some of the results follow.

Assay: chemical genetic growth profiling, strain panel (AID 1159580);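 also: tested at 20 µM; growth read once vehicle control cultures reached saturation at 30 °C; 1 = growth at the plate median or of vehicle wells; lower values mean less growth of the strain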
Conditions: S. cerevisiae deletion strains, growth OD

Measured: normalized growth

CCN(CC)CCOc1ccc2c(c1)C(=O)c1cc(OCCN(CC)CC)ccc1-2
inactive: locus YAL013W, strain DEP1, active compounds read low 1 | locus YAL021C, strain ccr4, active compounds read low 0.962 | locus YAL026C, strain drs2, active compounds read low 0.984 | locus YAL030W, strain snc1, active compounds read low 1 | locus YBL061C, strain skt5, active compounds read low 0.993 | locus YBR009C, strain hhf1, active compounds read low 0.993 | locus YBR021W, strain FUR4, active compounds read low 1.06 | locus YBR023C, strain chs3, active compounds read low 0.98 | locus YBR171W, strain sec66, active compounds read low 0.979 | locus YBR229C, strain ROT2, active compounds read low 1 | locus YBR231C, strain swc5, active compounds read low 0.974 | locus YBR279W, strain paf1, active compounds read low 0.981 | locus YCL011C, strain gbp2, active compounds read low 0.977 | locus YCL016C, strain dcc1, active compounds read low 0.973 | locus YCL029C, strain bik1, active compounds read low 0.975 | locus YCL061C, strain MRC1, active compounds read low 0.981 | locus YCL069W, strain vba3, active compounds read low 0.996 | locus YCR088W, strain abp1, active compounds read low 0.984 | locus YDL005C, strain med2, active compounds read low 0.966 | locus YDL035C, strain GPR1, active compounds read low 0.991 | locus YDL040C, strain nat1, active compounds read low 0.986 | locus YDL074C, strain BRE1, active compounds read low 0.998 | locus YDL101C, strain DUN1, active compounds read low 0.987 | locus YDL134C, strain PPH21, active compounds read low 0.994 | locus YDL185W, strain tfp1, active compounds read low 0.947 | locus YDL192W, strain arf1, active compounds read low 0.984 | locus YDR001C, strain nth1, active compounds read low 0.979 | locus YDR069C, strain doa4, active compounds read low 0.96 | locus YDR101C, strain arx1, active compounds read low 0.991 | locus YDR137W, strain rgp1, active compounds read low 0.998 | locus YDR150W, strain NUM1, active compounds read low 0.973 | locus YDR159W, strain sac3, active compounds read low 1 | locus YDR162C, strain NBP2, active compounds read low 1.02 | locus YDR195W, strain ref2 0.96 | locus YDR297W, strain sur2, active compounds read low 0.997 | locus YDR318W, strain mcm21, active compounds read low 0.98 | locus YDR334W, strain swr1, active compounds read low 0.975 | locus YDR335W, strain msn5, active compounds read low 0.989 | locus YDR388W, active compounds read low 0.983 | locus YDR392W, strain spt3, active compounds read low 0.807 | locus YDR502C, strain sam2, active compounds read low 0.99 | locus YEL003W, strain gim4, active compounds read low 0.99 | locus YEL037C, strain rad23, active compounds read low 0.994 | locus YEL061C, strain CIN8 (second series), active compounds read low 0.986 | locus YEL061C, strain CIN8, active compounds read low 0.997 | locus YER015W, strain faa2, active compounds read low 0.991 | locus YER016W, strain bim1, active compounds read low 0.957 | locus YER110C, active compounds read low 0.962 | locus YER111C, strain swi4, active compounds read low 0.971 | locus YER155C, strain BEM2 (second series), active compounds read low 0.937 | locus YER155C, strain BEM2, active compounds read low 1 | locus YER167W, strain BCK2, active compounds read low 0.982 | locus YFR010W, strain ubp6, active compounds read low 0.992 | locus YGL078C, strain dbp3, active compounds read low 0.98 | locus YGL086W, strain mad1, active compounds read low 0.993 | locus YGL167C, strain pmr1, active compounds read low 0.982 | locus YGL173C, strain kem1, active compounds read low 0.978 | locus YGL227W, strain vid30, active compounds read low 0.978 | locus YGL240W, strain doc1, active compounds read low 0.983 | locus YGL248W, strain PDE1, active compounds read low 1 | locus YGL253W, strain hxk2, active compounds read low 0.983 | locus YGR078C, strain PAC10, active compounds read low 0.996 | locus YGR135W, strain pre9, active compounds read low 1.02 | locus YGR229C, strain SMI1, active compounds read low 1.04 | locus YGR252W, strain gcn5, active compounds read low 0.99 | locus YHR013C, strain ard1, active compounds read low 0.933 | locus YHR027C, strain rpn1, active compounds read low 0.979 | locus YHR030C, strain SLT2, active compounds read low 0.977 and 0.988 | locus YHR079C, strain IRE1 (second series), active compounds read low 0.989 | locus YHR079C, strain IRE1, active compounds read low 0.977 | locus YHR094C, strain hxt1, active compounds read low 0.972 | locus YHR129C, strain ARP1, active compounds read low 0.998 | locus YHR142W, strain chs7, active compounds read low 0.99 | locus YHR200W, strain rpn10, active compounds read low 0.98 | locus YIL066C, strain RNR3, active compounds read low 0.99 | locus YIL073C, strain SPO22, active compounds read low 0.948 | locus YIL125W, strain kgd1, active compounds read low 0.981 | locus YIR030C, strain dcg1, active compounds read low 0.991 | locus YJL092W, strain hpr5, active compounds read low 0.987 | locus YJL095W, strain BCK1 (second series), active compounds read low 0.983 | locus YJL095W, strain BCK1, active compounds read low 1 and 0.986 | locus YJL115W, strain asf1, active compounds read low 0.98 | locus YJL129C, strain trk1, active compounds read low 0.974 | locus YJL134W, strain LCB3, active compounds read low 0.989 | locus YJL154C, strain vps35, active compounds read low 0.979 | locus YJL164C, strain tpk1, active compounds read low 0.993 | locus YJL166W, strain qcr8, active compounds read low 0.984 | locus YJL168C, strain set2, active compounds read low 0.983 | locus YJL187C, strain SWE1 (second series), active compounds read low 0.983 | locus YJL187C, strain SWE1, active compounds read low 0.981 | locus YJR043C, strain POL32, active compounds read low 1.01 | locus YJR066W, strain TOR1, active compounds read low 0.965
